The entries come from a sample that favours hits as a whole.
ROS inducer = ROS inducers in U2OS cancer cells, primary screen, cell-based, H2DCF-DA fluorescence; U2OS ROS induction; ROS induction (% of piperlongumine), % at 10 µM; 46,000 tested, 2% active; AID 624156, 2012; in the data active = ROS induction above about 79%, passing the limit was not always enough; inconclusive = no clear call, values can overlap the other calls;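 note: 0% = DMSO vehicle median and 100% = reference compound median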
NOMO-1 viab = NOMO-1 AML cell viability reduction, primary screen, STK33 inhibitor project, CellTiter-Glo luminescence; NOMO-1 AML viability, 72 h; inhibition, % (test concentration not listed); 37,000 tested, 7.5% active; in the data active = inhibition above about 80%; inconclusive = no clear call, values can overlap the other calls
* = called active by the depositor; ! = not confirmed by another sample.

How did O=C(NO)c1ccc(C(=O)N/N=C/c2cc(Cl)cc(Cl)c2O)cc1 do in these assays?
ROS inducer: -26

What do the screens show for `CC1CCCN(S(=O)(=O)c2ccccc2)C1` (stereo not drawn)?
ROS inducer: -8

How did CC1OC(OC2C(O)C(CO)OC(O[C@H]3CC[C@@]4(C)C(CC[C@]5(C)C4CC=C4C6CC(C)(C)CC[C@]6(C(=O)OC6OCC(OC7OCC(O)C(O)C7O)C(O)C6O)CC[C@]45C)C3(C)C)C2O)C(O)C(OC2OCC(O)(CO)C2O)C1O (stereo partly drawn) do in these assays?
ROS inducer: -19; NOMO-1 viab: 122*

Results for C[C@H]1CN([C@@H](C)CO)C(=O)c2cc(NC(=O)Cc3cn(C)c4ccccc34)ccc2O[C@H]1CN(C)Cc1ccncc1 ?
ROS inducer: 5; NOMO-1 viab: 73

Results for Cc1ccc(Cn2nc(C)cc2C(=O)Nc2ccc(C)cc2)cc1 ?
ROS inducer: 8; NOMO-1 viab: 40

What do the screens show for `Cc1noc(C)c1S(=O)(=O)N(C)C[C@H]1Oc2ccc(NC(=O)CCCN(C)C)cc2C(=O)N([C@@H](C)CO)C[C@H]1C`?
ROS inducer: -8; NOMO-1 viab: 32

Results for C[C@H]1CN([C@@H](C)CO)C(=O)c2cc(NC(=O)Cc3ccccc3)ccc2O[C@@H]1CN(C)Cc1ccc(Oc2ccccc2)cc1 ?
ROS inducer: 190*; NOMO-1 viab: 93*

How did CCOc1ccc(-c2nc(SCc3ccc(C(=O)OC)o3)n[nH]2)cc1 do in these assays?
ROS inducer: 0; NOMO-1 viab: inconclusive

Results for Cc1ccc(S(=O)(=O)N(C)C[C@@H]2Oc3ccc(NC(=O)Nc4ccc(C(F)(F)F)cc4)cc3C(=O)N([C@H](C)CO)C[C@H]2C)cc1 ?
ROS inducer: 0; NOMO-1 viab: 97*

How did C[C@@H]1CN([C@@H](C)CO)C(=O)c2cc(NC(=O)Cc3ccccc3)ccc2O[C@H]1CN(C)Cc1ccccc1 do in these assays?
ROS inducer: -5; NOMO-1 viab: 11

How did CCC1CN2CCc3cc(OC)c(OC)cc3[C@@H]2C[C@@H]1C[C@H]1NCCc2cc(OC)c(OC)cc21 (stereo partly drawn) do in these assays?
ROS inducer: -5

How did COc1ccc(/C=N/NC(=O)CCCCCC(=O)O)c(O)c1 do in these assays?
ROS inducer: 6

Results for CC(C)NC(=O)N(C)C[C@@H]1OCCCC[C@@H](C)Oc2ccc(NS(=O)(=O)c3cccs3)cc2C(=O)N([C@H](C)CO)C[C@@H]1C ?
ROS inducer: 61; NOMO-1 viab: 18

Results for C[C@@H]1CN([C@H](C)CO)C(=O)c2cccc(NC(=O)c3ccc(-c4nccs4)cc3)c2O[C@H]1CN(C)CC1CCCCC1 ?
ROS inducer: 33; NOMO-1 viab: 87*

What do the screens show for `COc1cccc2cc(C(=O)C3C(=O)C(=O)N(CCN4CCOCC4)C3c3cccc(Br)c3)oc12` (stereo not drawn)?
ROS inducer: -2; NOMO-1 viab: 18

How did Cc1noc(C)c1S(=O)(=O)Nc1ccc2c(c1)C(=O)N([C@H](C)CO)C[C@@H](C)[C@@H](CN(C)C(=O)Nc1ccc3c(c1)OCO3)O2 do in these assays?
ROS inducer: -5; NOMO-1 viab: 18

How did C=C1C(=O)O[C@H]2C[C@@H](C)[C@@H]3CCC(=O)[C@@]3(C)C[C@H]12 do in these assays?
ROS inducer: 40; NOMO-1 viab: 117*

How did COc1ccccc1NC(=O)C1CC(=O)N(C)C(=Nc2ccccc2)S1 (stereo not drawn) do in these assays?
ROS inducer: 4

Results for Fc1ccc(C(c2ccc(F)cc2)N2CCN(C/C=C/c3ccccc3)CC2)cc1 ?
ROS inducer: 4; NOMO-1 viab: 116*!

Results for COc1ccc(NC(=O)CNC(=O)c2ccco2)cc1 ?
NOMO-1 viab: 34

How did C[C@H](CO)N1C[C@H](C)[C@H](CN(C)Cc2ccc(C(=O)Nc3ccccc3N)cc2)Oc2ccc(NS(=O)(=O)c3ccc(F)cc3)cc2C1=O do in these assays?
ROS inducer: 11; NOMO-1 viab: 109*

What do the screens show for `CCOc1ccccc1NC(=O)CSc1nc2c(oc3ccccc32)c(=O)n1CCOC`?
ROS inducer: 19

Results for CCN(CC)CCCC(C)Nc1c2ccc(Cl)cc2nc2ccc(OC)cc12 (stereo not drawn) ?
ROS inducer: 9; NOMO-1 viab: 114*

How did C[C@@H]1CN([C@H](C)CO)C(=O)c2cccc(NC(=O)Nc3ccc(C(F)(F)F)cc3)c2O[C@@H]1CN(C)Cc1ccccc1 do in these assays?
ROS inducer: 22; NOMO-1 viab: 75

What do the screens show for `O=C1CC(c2ccccc2)Oc2ccccc21` (stereo not drawn)?
ROS inducer: -3; NOMO-1 viab: -4

Results for COc1ccc(OC)c(NS(=O)(=O)c2cccc3cccnc23)c1 ?
ROS inducer: 1; NOMO-1 viab: 13
